A selection: hits, their analogues and other compounds. The true share with any hit is near 3.2%.
ERK AVP inh – blocks ERK signaling stimulated by vasopressin. HEK293-V1b, vasopressin-stimulated pERK AlphaScreen. Potency, µM (top dose mostly 57.5 µM), actives largely listed as inhibitors. actives 0.99% (n = 72,000); note: nearly all actives have a fitted effect of over 55% in size
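Phosphorylated ERK1/2 detected via AlphaScreen bead proximity in lysates of V1b-expressing HEK293 cells given 25 nM vasopressin for 5 min after 30 min compound exposure (37 °C). AC50 from Hill equation; basal DMSO 0%, vasopressin 100%.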
15-hLO inh – blocks human 15-lipoxygenase activity | P16050 | purified 15hLO-1, xylenol orange hydroperoxide absorbance | Potency, µM (doses to about 57.1 µM), most hits filed as inhibitors | actives 1.4% (n = 74,000); note: nearly all actives have a fitted effect of over 55% in size
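Compounds were preincubated 15 min at room temperature with 40 nM purified human enzyme (25 mM Hepes pH 7.5, 0.01% Triton X-100); 50 uM arachidonic acid reacted 6 min. Fe-xylenol orange detection, 30 min, absorbance ratio 573/405 nm.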
15-hLO-2 inh – blocks human 15-lipoxygenase 2 activity. purified 15hLO-2, xylenol orange hydroperoxide absorbance. Potency, µM (doses to about 57.1 µM), actives largely listed as inhibitors. actives 0.56% (n = 110,000); note: nearly all actives have a fitted effect of over 60% in size
Target sequence (O15296 whole entry, looked up): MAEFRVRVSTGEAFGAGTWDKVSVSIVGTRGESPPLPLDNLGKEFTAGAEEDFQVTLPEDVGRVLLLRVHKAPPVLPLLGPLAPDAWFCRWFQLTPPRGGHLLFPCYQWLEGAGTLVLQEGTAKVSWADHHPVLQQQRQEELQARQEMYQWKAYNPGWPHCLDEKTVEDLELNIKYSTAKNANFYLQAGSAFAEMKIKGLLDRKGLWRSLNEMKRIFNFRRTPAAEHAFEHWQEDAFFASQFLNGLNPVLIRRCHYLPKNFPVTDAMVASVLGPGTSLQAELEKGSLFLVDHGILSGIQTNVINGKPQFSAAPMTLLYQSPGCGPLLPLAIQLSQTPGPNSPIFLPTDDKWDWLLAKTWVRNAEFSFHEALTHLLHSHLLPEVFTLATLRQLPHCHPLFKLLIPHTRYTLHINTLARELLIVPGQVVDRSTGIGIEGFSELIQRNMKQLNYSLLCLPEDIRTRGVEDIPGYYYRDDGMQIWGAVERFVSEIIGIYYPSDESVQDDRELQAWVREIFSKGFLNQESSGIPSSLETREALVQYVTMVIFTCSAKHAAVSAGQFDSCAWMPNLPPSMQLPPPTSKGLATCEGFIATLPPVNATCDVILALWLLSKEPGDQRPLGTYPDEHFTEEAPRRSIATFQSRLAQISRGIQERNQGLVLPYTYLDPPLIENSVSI
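Enzyme 50 nM, AA 45 uM, 25 mM Hepes pH 7.5 + 0.01% Triton X-100; cpd preinc 15 min RT, rxn 90 min RT; stop/detect with 200 uM XO + 300 uM Fe(II) in 50 mM H2SO4, 30 min; A573/A405.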
CRE Fsk mod – CRE-bla signaling modulation under forskolin stimulation; CHO CRE-bla reporter (cAMP response element driving beta-lactamase), forskolin EC10, beta-lactamase ratio; Potency, µM (highest dose often 38.2 µM), usual class: activators; actives 2.5% (n = 71,000); active = well fitted activation curve with a large enough effect in the signal ratio, with a control signal flat, not every such curve was filed as active; inconclusive = small, poorly fitted or top-dose-only effect, or effect the other way, or a change in a side signal; the % refers to the signal ratio
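Reporter-gene assay: CHO cells with beta-lactamase behind cAMP responsive elements, co-treated with compound and EC10 NKH 477 for 3 hours at 37 degrees Celsius. Activity came from the 460/530 nm CCF4 emission ratio.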
Of the large screens only hits and unclear results are named; the others gave an inactive call. Unless noted, calls come from the whole dose curve; as a rule, active = well fitted inhibition curve with a large enough effect; inconclusive = small, poorly fitted or top-dose-only effect; inactive = no such curve, though single readings can be large or run the other way.

COC(=O)Cc1c(C)c2cc(Cl)c(OC(=O)c3ccco3)cc2oc1=O	ERK AVP inh 13µM, CRE Fsk mod inconclusive
COC(=O)n1c(SC)nc2ccccc21	CRE Fsk mod 10µM
N#CC1=C2SCN(Cc3ccco3)CN2C(=O)CC1c1ccc(Cl)cc1 (configuration not stated)	15-hLO inh 13µM, 15-hLO-2 inh inconclusive
N#CC1=C(N)C(C#N)(C#N)C(c2cccnc2)C2CCCC=C12 (configuration not stated)	ERK AVP inh inconclusive, 15-hLO inh 25µM, CRE Fsk mod inconclusive
CCc1nc(N)c(C#N)c(-c2ccco2)c1C	CRE Fsk mod 10µM (no result: 15-hLO-2 inh)
CCC1OCCC=CC1C (configuration not stated)	none (no result: 15-hLO-2 inh, CRE Fsk mod)
Cc1ccc(S(=O)(=O)Nc2nc3ccccc3nc2NCc2ccco2)cc1	CRE Fsk mod inconclusive
CCN(CC)C(C)CN1c2ccccc2Sc2ccccc21 (configuration not stated)	15-hLO inh 25µM, 15-hLO-2 inh 13µM (no result: CRE Fsk mod)
c1c2c(cc3sc(N4CCCCC4)nc13)OCO2	15-hLO inh inconclusive, CRE Fsk mod inconclusive
Cc1cccc2cc3c(NC(=O)C(C)C)nn(C)c3nc12	CRE Fsk mod 3.2µM
NC(=O)c1c(NC(=O)CSc2nnc(-c3ccco3)n2-c2ccccc2)sc2c1CCC2	15-hLO inh 25µM, 15-hLO-2 inh inconclusive, CRE Fsk mod inconclusive
Cc1cc(N2CCN(C)CC2)nc2ccc(NC(=O)c3ccc4c(c3)OCO4)cc12	ERK AVP inh 13µM
N#Cc1c(Sc2ncc(C(F)(F)F)cc2Cl)nsc1C/C=N\OCc1ccccc1Br	15-hLO-2 inh 13µM (no result: ERK AVP inh, 15-hLO inh, CRE Fsk mod)
CO[C@H]1COC(=O)CCC[C@@H](C)[C@H](OC)COC(=O)[C@H]2CCCN2C(=O)C/C=C\[C@@H]1C	none (no result: 15-hLO-2 inh, CRE Fsk mod)
COc1ccc(-c2cc(C(=O)N/N=C/c3ccc(O)cc3)[nH]n2)cc1	none (no result: ERK AVP inh, 15-hLO-2 inh, CRE Fsk mod)
CC(C)CNC(=O)c1c(N)n(/N=C/c2cccnc2)c2nc3ccccc3nc12	none (no result: ERK AVP inh, 15-hLO inh, CRE Fsk mod)
CCOC(=O)CC(=O)CSc1nc2c(sc(=S)n2-c2ccccc2)c(=O)[nH]1	none
O=C(Nc1ccc(F)cc1)N(Cc1ccco1)Cc1cc2cc3c(cc2[nH]c1=O)OCO3	ERK AVP inh 20µM, CRE Fsk mod inconclusive
CCC(C)NC(=O)c1c(N)n(/N=C/c2cccnc2)c2nc3ccccc3nc12 (configuration not stated)	CRE Fsk mod 0.63µM
Cc1cccc(N=c2oc3cc(O)ccc3cc2C(N)=O)c1	15-hLO inh inconclusive, CRE Fsk mod 13µM
Cc1ccc2c(c1)c(C)c(C)n2CC(O)Cn1nc(C)c(Br)c1C (configuration not stated)	CRE Fsk mod 2µM
COc1ccccc1N=c1oc2cc(O)ccc2cc1C(=O)NCC1CCCO1 (configuration not stated)	ERK AVP inh inconclusive, CRE Fsk mod 10µM
CCN(CC)c1nc(C#N)nc(N(CC)CC)n1	CRE Fsk mod 10µM
Cc1ccc(C(=O)N2CCN(c3ccc(NC(=S)NC(=O)Cc4ccccc4)cc3)CC2)cc1	15-hLO-2 inh 13µM (no result: ERK AVP inh, 15-hLO inh, CRE Fsk mod)
C[C@@H]1CN2[C@H](c3ccc(Br)cc3)[C@H](C)CC[C@H]2C(=O)O1	none (no result: 15-hLO-2 inh, CRE Fsk mod)
COc1cc2ccccc2cc1C(=O)Nc1cccnc1	CRE Fsk mod inconclusive
N[C@@](CC(=O)O)(Cc1ccccc1)C(=O)O	none
COc1ccc(-c2cc(=O)c3cc(OC)ccc3o2)cc1	none (no result: CRE Fsk mod)
Cn1c(=O)c(-c2cc(F)cc(F)c2)nc2cnc(Oc3cccc(Cl)c3)nc21	ERK AVP inh inconclusive, CRE Fsk mod 10µM
C[C@@H]1/C=C\CC(=O)OC[C@H](C)C(=O)N[C@@H](Cc2ccccc2)C(=O)OC1	none (no result: 15-hLO-2 inh, CRE Fsk mod)
COc1ccc(-c2nc(C#N)c(N3CCCCCC3)o2)cc1	ERK AVP inh inconclusive, CRE Fsk mod inconclusive
O=C(O)/C(Cc1cn[nH]n1)=N\O	none
CCCCCCCC/C=C\CCCCCCCC(=O)NCCc1ccc(O)c(O)c1	ERK AVP inh inconclusive, 15-hLO inh 4µM, 15-hLO-2 inh inconclusive
O=C(Nc1cc(C(F)(F)F)ccc1N1CCOCC1)c1cccnc1	none
CN(C)CN1CSC(=S)N(CN(C)C)C1	15-hLO inh inconclusive
CCOC(=O)OCC1OC(c2ccccc2)C=CC1OC(=O)OCC (configuration not stated)	none (no result: 15-hLO-2 inh, CRE Fsk mod)
COc1cc(-c2nnc3sc(-c4cccs4)nn23)cc(OC)c1OC	CRE Fsk mod 1.6µM
CCOc1ccc(-c2nc(C#N)c(N3CCCCCC3)o2)cc1	ERK AVP inh 20µM, CRE Fsk mod inconclusive
CSc1ccccc1NC(=O)c1onc(C)c1Cl	15-hLO inh inconclusive
CCc1ccc(NS(=O)(=O)c2ccc3[nH]cc(C(=O)N4CCCCC4)c(=O)c3c2)cc1	15-hLO inh 4µM, CRE Fsk mod inconclusive
CCOc1ccc(-c2nc(C#N)c(N3CCN(C)CC3)o2)cc1	ERK AVP inh inconclusive
Cc1nc(NC2CCCCC2)c2nc(-c3ccccc3)n(CCN(C)C)c2n1	15-hLO inh inconclusive, CRE Fsk mod inconclusive
CCOC(=O)C1CCN(C(c2cccs2)c2sc3nc(C)nn3c2O)CC1 (configuration not stated)	CRE Fsk mod 6.3µM (no result: ERK AVP inh)
Cc1cc(-c2ccco2)c(C#N)c2nc3ccccc3n12	CRE Fsk mod 7.9µM
C/C=C\C1=C(CO)C(=O)[C@@H]2OC2C1=O (some centres not stated)	15-hLO inh inconclusive (no result: 15-hLO-2 inh, CRE Fsk mod)
CCC(C)NC(=O)c1c(N)n(/N=C/c2ccccn2)c2nc3ccccc3nc12 (configuration not stated)	CRE Fsk mod 2.5µM
CS(=O)(=O)Nc1cccc(-c2ccc3ncnc(NCc4cccs4)c3c2)c1	ERK AVP inh 15.8µM, CRE Fsk mod inconclusive
Cc1ccc(NC(=O)CSC2=C(C#N)C(c3ccc4c(c3)OCO4)C3=C(CCCC3=O)N2)c(C)c1 (configuration not stated)	15-hLO inh 3.2µM
Cn1c(=O)c(-c2ccc(Cl)cc2)nc2cnc(Nc3ccccc3)nc21	CRE Fsk mod 13µM
N[C@@H](CCCCO)C(=O)O	none
CCCCCCNC(=O)Nc1ccc(S(=O)(=O)Nc2ccc(CCNC[C@H](O)COc3ccc(O)cc3)cc2)cc1	15-hLO inh 7.9µM (no result: CRE Fsk mod)
Brc1ccc(-c2nn3c(-c4ccco4)nnc3s2)o1	15-hLO inh 20µM, CRE Fsk mod inconclusive
O=c1c(-c2ccc(Cl)cc2)nc2cnc(N3CCNCC3)nc2n1-c1ccccc1	ERK AVP inh inconclusive, CRE Fsk mod inconclusive
CCOC(=O)c1ccc(-n2c(N)c(C(=O)NCc3ccco3)sc2=S)cc1	ERK AVP inh 20µM, 15-hLO inh inconclusive
Oc1ccc(Br)cc1/C=N/N1CCN(Cc2ccccc2)CC1	none (no result: ERK AVP inh, 15-hLO inh, CRE Fsk mod)
CCC(=O)[C@@]1(C)[C@H](C)C[C@@H]2[C@@H]3CCC4=CC(=O)C=C[C@@]4(C)[C@H]3[C@H](O)C[C@]21C	none
COc1cccc(C(=O)Nc2c3c(nn2-c2ccccc2C)CS(=O)C3)c1OC (configuration not stated)	CRE Fsk mod inconclusive
CNC1C(OC2C(O[C@@H]3C(O)C(O)[C@@H](N=C(N)N)C(O)C3N=C(N)N)OC(C)[C@@]2(O)CO)OC(CO)C(O)C1O (some centres not stated)	none (no result: CRE Fsk mod)
CCN(CC)S(=O)(=O)c1cccc(-c2nnc(SCC(=O)NCCC3=CCCCC3)n2N)c1	ERK AVP inh 40µM

Source: PubChem BioAssay
